About 79,000 compounds went through this panel and 15% of them were active in at least one assay; those are over-represented in the sample as a whole. Unmarked numbers belong to inactive results. No stated cut-off is given here; in the data, active means growth inhibition above about 70%; inactive means the rest.
Test: NCI Yeast Anticancer Drug Screen. Data for the mec2-1 strain (AID 157)
Conditions: S. cerevisiae mec2-1 strain, at 50.0 µM, active compounds read high
Procedure: Growth inhibition of yeast strains with defined genetic alterations is measured as a screen for potential anti-cancer activity. Selected strains with alterations in DNA damage repair or cell cycle control were exposed to compounds and growth inhibition was measured relative to vehicle treated controls. The strain used in this assay is mec2-1

| Compound | growth inhibition [%] |
| --- | --- |
| O=[N+]([O-])c1ccc(O)c(S(=O)(=O)O)c1 | -20.6 |
| CC(=O)c1cc2c(cc1F)C(C)(C)CCC2(C)C | -30.4 |
| O=C(O)C(Cc1ccccc1)C(=O)O | -7.15 |
| CC(=O)CC(=O)N(C)C | -0.6 |
| CCOC(=O)c1cc2cccc(OC)c2oc1=O | 3.45 |
| COc1ccccc1NC(=O)C1=C(C)NC(C)=C(C(=O)Nc2ccccc2OC)C1c1cccc([N+](=O)[O-])c1 | 23.2 |
| COc1cc(C2c3cc4c(cc3C3OC(=O)C2C3CO)OCO4)cc(OC)c1OC (stereo not given) | -9.95 |
| CCOC(=O)c1cc(/C=C/c2cccc(Cl)c2)on1 | 27.6 |
| NC(C(=O)O)C(O)c1ccco1 (stereo not given) | -0.1 |
| O=C(O)COCC(=O)O | -15.2 |
| CC1NC(=O)NC1CCCCCC(=O)O (stereo not given) | 11.4 |
| O=C(c1ccc(O)cc1)c1ccc(O)cc1 | -6.6 |
| CC1(C)/C(=C\CO)C2CCC1C2 (stereo not given) | 0.05 |
| CC1CC(O)C2C3(C)CCCC2(COC3=O)C12CCC1(CCOC1=O)O2 (stereo not given) | 8.35 |
| O=C(O)c1ccccc1NCc1ccco1 | -40.9 |
| Nc1ccc(N=Nc2ccc(O)cc2)c(N)n1 | -20.1 |
| O=S(=O)(O)c1ccc(O)c2ccccc12 | 19.4 |
| Cc1ccncc1C(N)=O | -2.8 |
| CN(C)c1ccc(C(c2ccc(O)cc2)c2ccc(N(C)C)cc2)cc1 | -37.1 |
| C=C1CC/C=C(\C)C(=O)C[C@@H]2[C@@H]1CC2(C)C | 11.8 |

| Compound | growth inhibition [%] |
| --- | --- |
| O=C(Cc1nc2ccc([N+](=O)[O-])cc2nc1CC(=O)c1ccccc1)c1ccccc1 | 9.35 |
| COc1cc2nc3cc([N+](=O)[O-])ccc3c(Cl)c2cc1OC | -20.9 |
| NC(=S)CN1CCOCC1 | -3.2 |
| CC(=O)Cc1cc(-c2cc(CC(C)=O)[nH]n2)n[nH]1 | -22.1 |
| CC(C(=O)O)(C1CCCCC1)C1(O)CCCCC1 (stereo not given) | 45.5 |
| O=S(=O)(O)CC(O)CN1CCN(CCO)CC1 (stereo not given) | -35.8 |
| CCOC(=O)C(C#N)Cc1ccccc1 (stereo not given) | -2.15 |
| CCNc1nc2c(cnn2C)c(=O)[nH]1 | 28.4 |
| Cc1cc2ccccc2c(O)c1C#N | 17.9 |
| CN(C)CCN(C)CC(C)(C)C(=O)/C=C/c1ccc(Cl)cc1 | 3 |
| Cc1cc2nc(CC(=O)c3cccc([N+](=O)[O-])c3)c(=O)[nH]c2cc1C | 10.9 |
| CC1CCC(C(=O)O)N1 (stereo not given) | 6.5 |
| CCCNC(=O)c1ccc(S(N)(=O)=O)cc1 | 1 |
| COC(=O)c1cccnc1 | -3.85 |
| O=C(O)c1ccnc(Br)c1 | -0.05 |
| CC(=O)c1ccc2c(ccc3ccccc32)c1 | -16.3 |
| CC(=O)c1ccc(C)c(N)c1 | 0.15 |
| Cc1cc(O)ccc1O | 25.1 |
| COc1ccccc1N=Nc1c(O)ccc2cc(S(=O)(=O)O)ccc12 | 6.9 |
| Cc1cccc(CO)c1 | -28.6 |
